Pf apPOL inh = Pf-apPOL DNA polymerase inhibition; inhibition, % at 10 µM; AID 1794808; actives 0.25% (n = 210,000); Recombinant Pf-apPOL, molecular beacon fluorescence, 1.5 h
mHTT CaM bind = disrupts binding of mutant huntingtin to calmodulin | P42858 | AlphaScreen His-mHTT/GST-CaM binding, luminescence | inhibition, % at 15 µM | actives 3.6% (n = 190,000) | AID 1671202;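 further: 0% = both proteins with DMSO and 100% = one protein alone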
Target sequence (P42858 whole entry, looked up, stated change not applied): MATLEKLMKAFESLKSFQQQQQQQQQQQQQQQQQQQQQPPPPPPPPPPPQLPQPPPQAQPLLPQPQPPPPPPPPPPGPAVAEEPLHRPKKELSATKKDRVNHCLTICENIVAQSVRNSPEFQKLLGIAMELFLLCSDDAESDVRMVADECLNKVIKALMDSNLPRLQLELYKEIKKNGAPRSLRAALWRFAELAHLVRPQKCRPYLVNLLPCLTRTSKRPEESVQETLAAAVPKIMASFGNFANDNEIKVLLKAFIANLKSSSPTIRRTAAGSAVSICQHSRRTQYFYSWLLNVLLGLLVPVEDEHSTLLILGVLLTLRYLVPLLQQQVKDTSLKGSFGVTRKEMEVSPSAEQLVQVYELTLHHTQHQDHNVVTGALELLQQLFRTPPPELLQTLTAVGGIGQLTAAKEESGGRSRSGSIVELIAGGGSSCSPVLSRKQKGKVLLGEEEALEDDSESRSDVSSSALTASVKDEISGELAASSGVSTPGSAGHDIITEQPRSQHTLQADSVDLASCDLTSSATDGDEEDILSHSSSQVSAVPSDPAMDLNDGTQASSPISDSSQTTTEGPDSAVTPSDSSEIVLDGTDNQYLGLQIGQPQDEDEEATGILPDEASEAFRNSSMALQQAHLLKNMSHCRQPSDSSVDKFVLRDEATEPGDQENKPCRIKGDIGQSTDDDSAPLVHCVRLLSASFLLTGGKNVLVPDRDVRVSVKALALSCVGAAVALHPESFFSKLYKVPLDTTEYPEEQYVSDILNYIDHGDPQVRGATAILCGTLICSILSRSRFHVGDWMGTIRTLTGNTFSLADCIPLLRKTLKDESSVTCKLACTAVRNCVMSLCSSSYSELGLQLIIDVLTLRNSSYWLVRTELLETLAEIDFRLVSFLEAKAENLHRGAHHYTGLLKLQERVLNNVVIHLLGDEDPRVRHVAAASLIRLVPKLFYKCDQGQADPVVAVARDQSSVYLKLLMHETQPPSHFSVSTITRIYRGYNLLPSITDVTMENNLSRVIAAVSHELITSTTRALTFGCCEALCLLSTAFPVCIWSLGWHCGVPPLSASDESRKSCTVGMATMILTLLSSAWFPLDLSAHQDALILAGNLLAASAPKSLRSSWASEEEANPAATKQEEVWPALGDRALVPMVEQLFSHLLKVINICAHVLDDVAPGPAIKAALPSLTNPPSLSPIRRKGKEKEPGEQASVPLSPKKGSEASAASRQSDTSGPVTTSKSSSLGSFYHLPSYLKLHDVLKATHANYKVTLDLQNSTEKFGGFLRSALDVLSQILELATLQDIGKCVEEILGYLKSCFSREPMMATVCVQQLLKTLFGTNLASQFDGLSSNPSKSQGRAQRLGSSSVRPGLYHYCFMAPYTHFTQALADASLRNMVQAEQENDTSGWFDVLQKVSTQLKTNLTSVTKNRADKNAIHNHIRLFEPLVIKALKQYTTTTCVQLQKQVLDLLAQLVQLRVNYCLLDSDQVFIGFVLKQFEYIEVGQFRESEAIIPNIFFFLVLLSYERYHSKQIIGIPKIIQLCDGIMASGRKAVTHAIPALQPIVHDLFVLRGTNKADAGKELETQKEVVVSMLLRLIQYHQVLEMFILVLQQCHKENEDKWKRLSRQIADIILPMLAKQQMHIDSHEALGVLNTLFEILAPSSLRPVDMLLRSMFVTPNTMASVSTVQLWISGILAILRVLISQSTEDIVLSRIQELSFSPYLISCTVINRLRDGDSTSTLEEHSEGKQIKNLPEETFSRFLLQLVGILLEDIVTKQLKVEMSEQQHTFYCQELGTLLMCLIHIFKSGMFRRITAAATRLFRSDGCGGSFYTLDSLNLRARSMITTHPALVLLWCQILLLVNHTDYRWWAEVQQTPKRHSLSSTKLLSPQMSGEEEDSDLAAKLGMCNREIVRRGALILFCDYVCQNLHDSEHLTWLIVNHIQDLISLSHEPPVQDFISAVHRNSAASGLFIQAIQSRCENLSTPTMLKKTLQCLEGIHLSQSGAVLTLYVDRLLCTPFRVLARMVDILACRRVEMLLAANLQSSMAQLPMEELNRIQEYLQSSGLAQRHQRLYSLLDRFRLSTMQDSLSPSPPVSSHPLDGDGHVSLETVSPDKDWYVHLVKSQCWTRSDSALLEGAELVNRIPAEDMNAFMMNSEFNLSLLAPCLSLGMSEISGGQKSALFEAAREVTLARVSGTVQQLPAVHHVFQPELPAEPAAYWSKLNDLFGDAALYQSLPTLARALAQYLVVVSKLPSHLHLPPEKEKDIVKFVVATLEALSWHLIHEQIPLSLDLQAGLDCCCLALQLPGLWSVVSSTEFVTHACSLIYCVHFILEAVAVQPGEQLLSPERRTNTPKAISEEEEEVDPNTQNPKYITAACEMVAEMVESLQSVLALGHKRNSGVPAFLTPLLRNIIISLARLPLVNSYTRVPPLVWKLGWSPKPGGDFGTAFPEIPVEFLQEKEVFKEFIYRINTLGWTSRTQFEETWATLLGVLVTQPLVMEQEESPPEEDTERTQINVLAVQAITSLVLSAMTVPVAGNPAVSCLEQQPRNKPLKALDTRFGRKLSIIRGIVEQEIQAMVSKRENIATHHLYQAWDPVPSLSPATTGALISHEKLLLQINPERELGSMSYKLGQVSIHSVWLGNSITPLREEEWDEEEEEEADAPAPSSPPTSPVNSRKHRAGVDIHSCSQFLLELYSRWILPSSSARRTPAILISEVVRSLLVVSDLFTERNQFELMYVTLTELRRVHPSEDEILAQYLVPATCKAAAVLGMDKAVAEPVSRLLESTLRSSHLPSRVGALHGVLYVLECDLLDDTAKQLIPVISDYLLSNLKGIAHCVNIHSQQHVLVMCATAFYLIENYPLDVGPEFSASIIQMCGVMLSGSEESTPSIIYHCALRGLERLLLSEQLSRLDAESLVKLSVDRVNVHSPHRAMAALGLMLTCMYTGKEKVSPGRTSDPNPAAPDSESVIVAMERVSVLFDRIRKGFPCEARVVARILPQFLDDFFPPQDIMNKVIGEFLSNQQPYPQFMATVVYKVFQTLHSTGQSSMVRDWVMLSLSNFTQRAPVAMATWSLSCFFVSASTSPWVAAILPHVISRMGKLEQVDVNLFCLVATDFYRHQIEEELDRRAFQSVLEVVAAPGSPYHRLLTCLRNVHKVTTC
* marks the source's active call; other numbers are inactive results. Only some compounds are listed: those with a hit (about 3.5% of all), similar ones and a draw of the others. No stated cut-off is given here; in the data, active means inhibition above about 50%; inactive means the rest.

Results for O=C(NCc1ccccc1)N1CCc2nc[nH]c2C1 ?
Pf apPOL inh: 0; mHTT CaM bind: -12

Results for O=C(Nc1cc(F)c(F)c(F)c1)N1CCc2nc[nH]c2C1 ?
Pf apPOL inh: 1; mHTT CaM bind: -13

How did COc1ccc2c(Cl)c(C(=O)Nc3cc(C)ccc3C)sc2c1Cl do in these assays?
Pf apPOL inh: -3; mHTT CaM bind: 0

Results for O=C1NC(=Nc2ccccc2)S/C1=C/c1ccccc1Br ?
Pf apPOL inh: 0; mHTT CaM bind: -1

How did O=C(Cc1cccs1)N1CCc2nc3cc(-c4ccccc4Cl)[nH]n3c(=O)c2C1 do in these assays?
Pf apPOL inh: 25; mHTT CaM bind: 52*

How did CCN(CC)S(=O)(=O)c1ccc(C(=O)Nc2nnc(-c3ccc(OC)cc3OC)o2)cc1 do in these assays?
Pf apPOL inh: -12; mHTT CaM bind: 3

Results for CCCC(=O)Nc1ccccc1NC(=O)c1ccc(OC)c([N+](=O)[O-])c1 ?
Pf apPOL inh: -1; mHTT CaM bind: 4

What do the screens show for `COc1ccc(OC)c(C=C2Oc3c(ccc4c3CN(Cc3ccccn3)CO4)C2=O)c1`?
Pf apPOL inh: 47; mHTT CaM bind: 100*

Results for COc1ccc(C(=O)N2CCc3c(nc4cc(-c5ccccc5Cl)[nH]n4c3=O)C2)cn1 ?
Pf apPOL inh: 0; mHTT CaM bind: 53*

Results for COc1cccc(-c2nc(=S)c3c([nH]2)Oc2c(cccc2OC)C3)c1O ?
Pf apPOL inh: 43; mHTT CaM bind: 53*

Results for CC1(C(=O)NCc2ccccc2)CCCN(S(=O)(=O)c2ccc(F)c(Cl)c2)C1 (centres undefined) ?
Pf apPOL inh: 0; mHTT CaM bind: 66*

How did Cc1ccc(-c2ccc(CN3C(C)C(=O)N(Cc4cn(CC5CCCCC5)nn4)CCS3(=O)=O)cc2)cc1 (centres undefined) do in these assays?
Pf apPOL inh: -7; mHTT CaM bind: 30

Results for Nc1ccc(-c2c3ccccc3nc3cc(N)ccc23)cc1 ?
Pf apPOL inh: -1; mHTT CaM bind: 100*

How did CC(=O)c1ccc(-c2c([C@H]3[C@@H]4C=CCC[C@@]4(C)C(=O)N3Cc3ccccc3)ccc3ccccc23)cc1 do in these assays?
Pf apPOL inh: -5; mHTT CaM bind: 101*

Results for Cc1ccc(C(=O)N2CCC(CCNS(=O)(=O)c3ccc(F)cc3)CC2)cc1 ?
Pf apPOL inh: -2; mHTT CaM bind: 53*

Results for COc1ccc(S(=O)(=O)N2CCN(c3ccc(N4CCCC4)nn3)CC2)cc1Cl ?
Pf apPOL inh: -3; mHTT CaM bind: 72*

How did O=C1NN(c2ccc(Br)cc2)C(=O)/C1=C/c1cc([N+](=O)[O-])c(Cl)cc1Cl do in these assays?
Pf apPOL inh: -3; mHTT CaM bind: 95*

What do the screens show for `Cc1c(C)n(CC(O)CNc2ccc(Br)cc2)c2ccccc12` (centres undefined)?
Pf apPOL inh: 6; mHTT CaM bind: 100*

Results for Cc1ccc2nc(C(=O)NCc3ccccc3F)cn2c1 ?
Pf apPOL inh: -4; mHTT CaM bind: -7

What do the screens show for `CN1CCOc2ccc(NC(=O)c3cc(-c4cccs4)[nH]n3)cc2C1=O`?
Pf apPOL inh: -7; mHTT CaM bind: -7

Results for C=CCNC(=O)c1c[nH]c2ccc(S(=O)(=O)N(C)c3ccc(Br)cc3)cc2c1=O ?
Pf apPOL inh: -6; mHTT CaM bind: 55*

Results for CCCC(=O)Nc1c(-c2ccc(C)cc2)nc2cc(C)ccn12 ?
Pf apPOL inh: 1; mHTT CaM bind: 15

What do the screens show for `O=c1ccc(-c2ccccc2)nn1CCc1nc(-c2ccc(F)cc2)no1`?
Pf apPOL inh: -4; mHTT CaM bind: 8

Results for COc1ccc(C=C2Oc3c(ccc4c3CN(Cc3ccccn3)CO4)C2=O)cc1OC ?
Pf apPOL inh: -18; mHTT CaM bind: -1

What do the screens show for `Cc1ccc(NC(NC(=O)c2cccs2)C(=O)c2ccccc2)cc1` (centres undefined)?
Pf apPOL inh: -3; mHTT CaM bind: 38

Results for COc1ccc(NC(=O)N2CCC3(CC2)Nc2cc(F)ccc2-n2cccc23)cc1OC ?
Pf apPOL inh: -2; mHTT CaM bind: 61*

Results for COc1ccc(N2CCN(CC(O)COC3CCC(C(C)(C)C)CC3)CC2)cc1 (centres undefined) ?
Pf apPOL inh: -3; mHTT CaM bind: 34

Results for COc1ccc(NC(=O)N2CCN(c3ccccc3F)CC2)cc1 ?
Pf apPOL inh: -9; mHTT CaM bind: -1

How did CCCCNC(=O)[C@@H]1CC=C[C@@H]2CCN(Cc3ccc(Cl)c(Cl)c3)C(=O)[C@@H]21 do in these assays?
Pf apPOL inh: -15; mHTT CaM bind: 25

Results for CC(=O)N1CCc2ccccc2C1C(=O)NCc1ccc(F)c(Cl)c1 (centres undefined) ?
Pf apPOL inh: -1; mHTT CaM bind: 15

What do the screens show for `CS(=O)(=O)NCCNc1ccc([N+](=O)[O-])cc1Cl`?
Pf apPOL inh: -4; mHTT CaM bind: 4

What do the screens show for `O=S(=O)(c1cccc(C(F)(F)F)c1)N1CCC(CN2CCCCCC2)CC1`?
Pf apPOL inh: -1; mHTT CaM bind: 98*

Results for CC1=NN(c2nc(-c3ccc(C#N)cc3)cs2)C(=O)C1 ?
Pf apPOL inh: -6; mHTT CaM bind: 16

What do the screens show for `COCCC1CCN(C(=O)C(C)c2ccccc2)CC1` (centres undefined)?
Pf apPOL inh: 1; mHTT CaM bind: 1

How did O=c1oc2ccc(Cl)cc2n1CNc1ccccc1F do in these assays?
Pf apPOL inh: 63*; mHTT CaM bind: 3

Results for Cc1oc2ccn(Cc3ccc(F)cc3)c(=O)c2c1C(=O)N1CCCCCC1 ?
Pf apPOL inh: -2; mHTT CaM bind: 40

What do the screens show for `Cn1c(-c2ccco2)nn(CN2CCCCC2)c1=S`?
mHTT CaM bind: -2

Results for Cc1cc(C)nc(N=C(N)Nc2cc(Cl)cc(Cl)c2)n1 ?
Pf apPOL inh: -5; mHTT CaM bind: -4

How did CS(=O)(=O)N1CC(C(=O)NC2CCN(Cc3ccccc3)CC2)C2(CCCCC2)C1 (centres undefined) do in these assays?
Pf apPOL inh: 6; mHTT CaM bind: 18

Results for CC(CC(=O)Nc1nc2c(s1)CCCC2)c1ccccc1 (centres undefined) ?
Pf apPOL inh: -2; mHTT CaM bind: 6

Results for Clc1cccc(CN2CCc3nc(Nc4ccc5c(c4)OCO5)ncc3C2)c1 ?
Pf apPOL inh: 2; mHTT CaM bind: 28

Results for COc1cccc(C2C(C#N)=C(N)Oc3n[nH]c(C)c32)c1 (centres undefined) ?
Pf apPOL inh: 0; mHTT CaM bind: -1

What do the screens show for `Cc1ccc(C)c(C(=O)N2CCCC(COc3ccc(C(=O)N4CCCC4)cc3)C2)c1` (centres undefined)?
Pf apPOL inh: 10; mHTT CaM bind: -3

What do the screens show for `CCc1ccc(NC(=O)CSCc2ccccc2)cc1`?
Pf apPOL inh: -8; mHTT CaM bind: -26

What do the screens show for `COc1cc(OC)c(C2SCCN2S(=O)(=O)c2ccc(Br)cc2)cc1OC` (centres undefined)?
Pf apPOL inh: 1; mHTT CaM bind: 51*

Results for O=C(c1ccc(SCc2cccnc2)c([N+](=O)[O-])c1)N1CCCC1 ?
Pf apPOL inh: -7; mHTT CaM bind: 4
